Measurements reported in PubChem BioAssay (NCI).
Compounds without any hit were thinned out: in the full panel of roughly 79,000, 15% have a hit. Active and inactive are the calls of the source. Rule as the data show it: active = growth inhibition above about 70%; inactive = the rest.

Experiments:
[1] = NCI Yeast Anticancer Drug Screen. Data for the wt2 strain (AID 169);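 also: 0% = growth of vehicle-treated yeast cultures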; conditions: S. cerevisiae wt2 strain growth inhibition, stronger effect = higher value
Method in brief: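 Inhibition of yeast growth was determined after compound treatment, normalised to controls receiving only vehicle.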

[2] = NCI Yeast Anticancer Drug Screen. Data for the mlh1 strain (AID 171);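 also: 0% = growth of vehicle-treated control cultures of the same strain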; conditions: S. cerevisiae mlh1 strain growth inhibition, stronger effect = higher value
Method in brief: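 Vehicle-normalised growth inhibition of a repair- or checkpoint-altered yeast strain following compound treatment.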

[3] = NCI Yeast Anticancer Drug Screen. Data for the sgs1 strain (AID 173);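 also: 0% = growth of vehicle-only control cultures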; conditions: S. cerevisiae sgs1 mutant, stronger effect = higher value
Method in brief: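 Screen format: yeast with repair or checkpoint alterations, compound exposure, growth read relative to vehicle.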

[4] = NCI Yeast Anticancer Drug Screen. Data for the mlh1 rad18 strain (AID 175); conditions: S. cerevisiae mlh1 rad18 strain growth inhibition, stronger effect = higher value
Method in brief: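 Vehicle-treated cultures served as the reference for growth inhibition in a yeast strain carrying DNA damage repair alterations exposed to each compound.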

[5] = NCI Yeast Anticancer Drug Screen. Data for the rad18 strain (AID 177); conditions: S. cerevisiae rad18 mutant growth inhibition, stronger effect = higher value
Method in brief: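 Test articles were incubated with altered yeast defective in DNA damage repair. Results are given as inhibition of growth versus vehicle.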

[6] = NCI Yeast Anticancer Drug Screen. Data for the rad52 strain (AID 147);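 also: 0% = growth of vehicle-treated control cultures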; conditions: S. cerevisiae rad52 mutant growth inhibition, stronger effect = higher value
Method in brief: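 Vehicle-treated cultures served as the reference for growth inhibition of compound-exposed yeast bearing a DNA repair mutation.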

[7] = NCI Yeast Anticancer Drug Screen. Data for the wt1 strain (AID 149);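 also: 0% = growth of vehicle-treated wt1 cultures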; conditions: S. cerevisiae wt1 strain (SPY 50644) growth inhibition, stronger effect = higher value
Method in brief: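 wt1 yeast, compound-treated; % growth inhibition vs vehicle control.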

[8] = NCI Yeast Anticancer Drug Screen. Data for the rad50EPP+ strain (AID 151);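 also: 0% = growth of vehicle-treated control cultures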; conditions: S. cerevisiae rad50 mutant strain, stronger effect = higher value
Method in brief: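 In this screen, rad50EPP+ yeast were exposed to compounds. Growth inhibition was scored against vehicle-treated controls.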

[9] = NCI Yeast Anticancer Drug Screen. Data for the mgt1 strain (AID 153); conditions: S. cerevisiae mgt1 mutant growth inhibition, stronger effect = higher value
Method in brief: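 mgt1 strain exposed; growth vs vehicle control recorded as inhibition.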

[10] = NCI Yeast Anticancer Drug Screen. Data for the rad50 strain (AID 155);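 also: 0% = growth of vehicle-only cultures of the same strain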; conditions: S. cerevisiae rad50 strain growth inhibition, stronger effect = higher value
Method in brief: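 Genetically altered yeast (DNA repair pathway); compound treatment; growth inhibition vs vehicle ctrl.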

[11] = NCI Yeast Anticancer Drug Screen. Data for the mec2-1 strain (AID 157); conditions: S. cerevisiae mec2-1 strain, stronger effect = higher value
Method in brief: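 Vehicle-treated cultures served as reference for growth inhibition of compound-exposed mec2-1 yeast.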

[12] = NCI Yeast Anticancer Drug Screen. Data for the rad14 strain (AID 159);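 also: 0% = growth of vehicle-treated control cultures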; conditions: S. cerevisiae rad14 strain growth inhibition, stronger effect = higher value
Method in brief: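 Test compounds were applied to a repair-deficient yeast strain. Its growth was then compared with that of cultures given vehicle alone, and inhibition was expressed relative to those controls.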

[13] = NCI Yeast Anticancer Drug Screen. Data for the sgs1 mgt1 strain (AID 161);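 also: 0% = growth of cultures given vehicle only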; conditions: S. cerevisiae sgs1 mgt1 strain, stronger effect = higher value
Method in brief: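 Test agents were incubated with a DNA-repair-mutant yeast strain. Growth was then read and compared against vehicle-treated controls.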

[14] = NCI Yeast Anticancer Drug Screen. Data for the CLN2oe strain (AID 163);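 also: 0% = growth of vehicle-only control cultures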; conditions: S. cerevisiae CLN2oe strain, stronger effect = higher value
Method in brief: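 Inhibition relative to vehicle-treated yeast is reported. Cells: strain with genetic alteration in cell-cycle control, grown with compound.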

[15] = NCI Yeast Anticancer Drug Screen. Data for the cln2 rad14 strain (AID 165);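 also: 0% = growth equal to vehicle treated cultures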; conditions: S. cerevisiae cln2 rad14 strain, stronger effect = higher value
Method in brief: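 Each compound was tested on cln2 rad14 yeast. Inhibition of growth was calculated against vehicle-exposed controls.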

[16] = NCI Yeast Anticancer Drug Screen. Data for the bub3 strain (AID 167); conditions: S. cerevisiae bub3 mutant strain, stronger effect = higher value
Method in brief: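 Yeast carrying a defined mutation is treated with each compound, and growth is compared with that of vehicle-exposed cells to give inhibition.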

[17] = at 5.0 µM (retest, dose inferred, filed as 0.5)
[18] = at 50.0 µM (retest, dose inferred, filed as 5.0)

Measured: growth inhibition

CC(=O)OC1CCC2(C)C(=CCC3C4CCC5(OC6CC(C)CN(C(C)=O)C6C5C)C(C)=C4C(=O)C32)C1 (centres undefined)
active: [1]; at 33.0 µM 97% | [2]; at 33.0 µM 96% | [2]; at 100.0 µM 90% | [3]; at 33.0 µM 96% | [3]; at 100.0 µM 93% | [4]; [18] 98% | [4]; at 50.0 µM 76.8% | [5]; at 11.0 µM 75% | [5]; at 33.0 µM 96% | [5]; at 100.0 µM 95%
inactive: [1]; at 1.2 µM -9% | [1]; at 3.7 µM -4% | [1]; at 11.0 µM 53% | [1]; at 100.0 µM 59% | [2]; at 1.2 µM -17% | [2]; at 3.7 µM -21% | [2]; at 11.0 µM 51% | [3]; at 1.2 µM -10% | [3]; at 3.7 µM -9% | [3]; at 11.0 µM 54% | [4]; [17] -10% | [5]; at 1.2 µM -1% | [5]; at 3.7 µM 15%

CCCCCCCCCCCCCCCCCCOCC(O)COP(=O)(O)OCC1OC(n2cc(F)c(=O)[nH]c2=O)CC1O (centres undefined)
inactive: [6]; at 1.2 µM 15% | [6]; at 3.7 µM 16% | [6]; at 11.0 µM 61% | [7]; at 1.2 µM 17% | [7]; at 3.7 µM 4% | [7]; at 11.0 µM -7% | [7]; at 33.0 µM 16% | [8]; at 1.2 µM 42% | [8]; at 3.7 µM 38% | [9]; at 1.2 µM 30% | [9]; at 3.7 µM 25% | [9]; at 11.0 µM 64% | [10]; at 1.2 µM 18% | [10]; at 3.7 µM -10% | [10]; at 11.0 µM 54% | [11]; at 1.2 µM 4% | [11]; at 3.7 µM 12% | [11]; [17] 51% | [12]; at 1.2 µM 27% | [12]; at 3.7 µM 9% | [12]; at 11.0 µM -5% | [12]; at 33.0 µM 63% | [13]; [17] -34% | [14]; at 1.2 µM 30% | [14]; at 3.7 µM 28% | [14]; at 11.0 µM 60% | [15]; [17] 1% | [16]; at 1.2 µM 14% | [16]; at 3.7 µM 28% | [16]; [17] -12% | [16]; at 11.0 µM 1% | [1]; at 1.2 µM -57% | [1]; at 3.7 µM -83% | [1]; at 11.0 µM 58% | [2]; at 1.2 µM 32% | [2]; at 3.7 µM 19% | [2]; at 11.0 µM 54% | [3]; at 1.2 µM 26% | [3]; at 3.7 µM 19% | [4]; [17] 24% | [5]; at 1.2 µM 27% | [5]; at 3.7 µM -2% | [5]; at 11.0 µM 52%
active: [6]; at 33.0 µM 97% | [6]; at 100.0 µM 97% | [7]; at 100.0 µM 93% | [8]; at 11.0 µM 70% | [8]; at 33.0 µM 88% | [8]; at 100.0 µM 89% | [9]; at 33.0 µM 98% | [9]; at 100.0 µM 98% | [10]; [17] 91% | [10]; at 33.0 µM 96% | [10]; [18] 99% | [10]; at 50.0 µM 87.6% | [10]; at 100.0 µM 98% | [11]; at 11.0 µM 74% | [11]; at 33.0 µM 90% | [11]; [18] 99% | [11]; at 50.0 µM 88.5% | [11]; at 100.0 µM 96% | [12]; at 100.0 µM 95% | [13]; [18] 98% | [13]; at 50.0 µM 88.3% | [14]; at 33.0 µM 96% | [14]; at 100.0 µM 99% | [15]; [18] 96% | [15]; at 50.0 µM 89.8% | [16]; at 33.0 µM 74% | [16]; [18] 91% | [16]; at 50.0 µM 82.3% | [16]; at 100.0 µM 94% | [1]; at 33.0 µM 88% | [1]; at 100.0 µM 94% | [2]; at 33.0 µM 96% | [2]; at 100.0 µM 97% | [3]; at 11.0 µM 81% | [3]; at 33.0 µM 95% | [3]; at 100.0 µM 97% | [4]; [18] 99% | [4]; at 50.0 µM 91.2% | [5]; at 33.0 µM 97% | [5]; at 100.0 µM 98%

COc1cc(/C=C2\CCc3ccccc3C2=O)cc(OC)c1OC
active: [6]; at 100.0 µM 70% | [7]; at 100.0 µM 76% | [9]; at 100.0 µM 73% | [10]; at 100.0 µM 72% | [11]; at 100.0 µM 73% | [14]; at 100.0 µM 74% | [16]; at 33.0 µM 76% | [16]; [18] 86% | [16]; at 50.0 µM 74.3% | [16]; at 100.0 µM 85% | [1]; at 100.0 µM 79% | [2]; at 100.0 µM 75% | [3]; at 100.0 µM 86% | [5]; at 100.0 µM 73%
inactive: [6]; at 1.2 µM 3% | [6]; at 3.7 µM -3% | [6]; at 11.0 µM 3% | [6]; at 33.0 µM 18% | [7]; at 1.2 µM 9% | [7]; at 3.7 µM 3% | [7]; at 11.0 µM -2% | [7]; at 33.0 µM 11% | [8]; at 1.2 µM 1% | [8]; at 3.7 µM 2% | [8]; at 11.0 µM 17% | [8]; at 33.0 µM 30% | [8]; at 100.0 µM 40% | [9]; at 1.2 µM -9% | [9]; at 3.7 µM -14% | [9]; at 11.0 µM -45% | [9]; at 33.0 µM 6% | [10]; at 1.2 µM 6% | [10]; at 3.7 µM -3% | [10]; [17] 15% | [10]; at 11.0 µM -17% | [10]; at 33.0 µM 26% | [10]; [18] 6% | [10]; at 50.0 µM 44.1% | [11]; at 1.2 µM -17% | [11]; at 3.7 µM 10% | [11]; [17] -11% | [11]; at 11.0 µM 1% | [11]; at 33.0 µM 22% | [11]; [18] 14% | [11]; at 50.0 µM 25.6% | [12]; at 1.2 µM -10% | [12]; at 3.7 µM -25% | [12]; at 11.0 µM -44% | [12]; at 33.0 µM -28% | [12]; at 100.0 µM 48% | [13]; [17] 5% | [13]; [18] 33% | [13]; at 50.0 µM 56.8% | [14]; at 1.2 µM 13% | [14]; at 3.7 µM -2% | [14]; at 11.0 µM 2% | [14]; at 33.0 µM 15% | [15]; [17] 2% | [15]; [18] 24% | [15]; at 50.0 µM 39.8% | [16]; at 1.2 µM -29% | [16]; at 3.7 µM -13% | [16]; [17] -3% | [16]; at 11.0 µM 32% | [1]; at 1.2 µM 2% | [1]; at 3.7 µM 0% | [1]; at 11.0 µM -10% | [1]; at 33.0 µM 13% | [2]; at 1.2 µM -3% | [2]; at 3.7 µM -7% | [2]; at 11.0 µM -11% | [2]; at 33.0 µM 21% | [3]; at 1.2 µM 16% | [3]; at 3.7 µM 17% | [3]; at 11.0 µM 24% | [3]; at 33.0 µM 61% | [4]; [17] -15% | [4]; [18] 0% | [4]; at 50.0 µM 33.5% | [5]; at 1.2 µM 5% | [5]; at 3.7 µM 8% | [5]; at 11.0 µM 7% | [5]; at 33.0 µM 35%
